According to the supplement of paper PMC10849652:
Of roughly 8,800 targets only a part is listed; those with a hit were picked by preference. About 0.5% of all pairs of compound and target were hits. A number with no mark means an inactive call.

Legend:
Test in all cases: log2 fold change, soluble protein after heating vs DMSO (PISA); higher = thermal stabilisation; K562 lysate, 10 uM; active = over 0.2 and 3.5 SD of the protein, either way, in both replicates (recomputed)
erlotinib = compound: C#Cc1cccc(Nc2ncnc3cc(OCCOC)c(OCCOC)cc23)c1 [erlotinib]
Procedure, shortened: (§1)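 Quantification was by TMTpro 16plex LC-MS/MS with equalised channel sums, applied to the supernatant after 21,000xg for 90 min. Samples were crude K562 extract at 1 mg/mL protein in PBS pH 7.4 with 1 mM MgCl2, treated with 10 μM compound for 30 min, heated for 3 min across 48°C-58°C, pooled and brought to 0.5% NP-40 at 4°C. Values are log-two fold changes in thermal stability relative to solvent controls, from duplicates.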

[1] = compound: C/C(=N\NC(=O)C1=CC(=CC=C1)S(=O)(=O)N2CCOCC2)/C3=C(C=CC(=C3)Cl)O
Procedure, shortened: as §1

[2] = compound: C1=CC(=CC=C1C2=NC3=C(N2)C=C(C=C3)C(=O)N)OC4=CC=C(C=C4)Cl
Procedure, shortened: as §1

[3] = compound: C1=CC2=C(C=CC(=C2)/C=C\3/C(=O)NC(=NCC4=CC=CS4)S3)N=C1
Procedure, shortened: as §1

[4] = compound: C1=CC2=NC=CN=C2C=C1/C=C/3\C(=O)NC(=O)S3
Procedure, shortened: as §1

[5] = compound: C1=CC=C(C=C1)C2=NC(=C(N2)C3=CC=NC=C3)C4=CC(=C(C=C4)Cl)O
Procedure, shortened: as §1

[6] = compound: C1=CC=C2C(=C1)C3=NNC4=CC=CC(=C43)C2=O
Procedure, shortened: as §1

[7] = compound: C1CCN(C1)C(=O)NC2=CC=CC(=C2)NC3=NC=C(C(=N3)NCCC4=CN=CN4)Br
Procedure, shortened: as §1

[8] = compound: C1CN(CCC1(CC2=CC=C(C=C2)Cl)N)C3=NC=NC4=C3C=CN4
Procedure, shortened: as §1

IRAK-1-4 Inhibitor I = compound: C1COCCN1CCN2C3=CC=CC=C3N=C2NC(=O)C4=CC(=CC=C4)[N+](=O)[O-] [IRAK-1-4 Inhibitor I]
Procedure, shortened: as §1

Chain of UniProt Q05655 (Q05655 whole entry, looked up): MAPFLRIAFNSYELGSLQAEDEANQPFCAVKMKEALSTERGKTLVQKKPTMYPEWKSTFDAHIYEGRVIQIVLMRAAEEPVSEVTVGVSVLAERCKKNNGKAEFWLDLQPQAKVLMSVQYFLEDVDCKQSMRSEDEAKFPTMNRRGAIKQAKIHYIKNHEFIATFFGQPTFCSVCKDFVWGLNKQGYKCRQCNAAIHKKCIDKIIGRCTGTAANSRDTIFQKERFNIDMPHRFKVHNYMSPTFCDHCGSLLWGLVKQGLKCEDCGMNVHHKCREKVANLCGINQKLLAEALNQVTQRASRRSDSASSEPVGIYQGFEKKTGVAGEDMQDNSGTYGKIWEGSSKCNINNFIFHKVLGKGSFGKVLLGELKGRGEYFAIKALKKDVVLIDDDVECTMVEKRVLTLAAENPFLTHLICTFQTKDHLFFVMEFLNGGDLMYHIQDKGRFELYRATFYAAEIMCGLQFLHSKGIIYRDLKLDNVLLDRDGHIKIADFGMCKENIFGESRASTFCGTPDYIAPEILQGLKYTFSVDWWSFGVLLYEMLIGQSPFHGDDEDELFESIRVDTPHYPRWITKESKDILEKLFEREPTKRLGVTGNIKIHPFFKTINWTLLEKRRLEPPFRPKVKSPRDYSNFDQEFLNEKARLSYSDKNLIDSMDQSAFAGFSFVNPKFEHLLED
Chain of UniProt Q01813 (Q01813 whole entry, looked up): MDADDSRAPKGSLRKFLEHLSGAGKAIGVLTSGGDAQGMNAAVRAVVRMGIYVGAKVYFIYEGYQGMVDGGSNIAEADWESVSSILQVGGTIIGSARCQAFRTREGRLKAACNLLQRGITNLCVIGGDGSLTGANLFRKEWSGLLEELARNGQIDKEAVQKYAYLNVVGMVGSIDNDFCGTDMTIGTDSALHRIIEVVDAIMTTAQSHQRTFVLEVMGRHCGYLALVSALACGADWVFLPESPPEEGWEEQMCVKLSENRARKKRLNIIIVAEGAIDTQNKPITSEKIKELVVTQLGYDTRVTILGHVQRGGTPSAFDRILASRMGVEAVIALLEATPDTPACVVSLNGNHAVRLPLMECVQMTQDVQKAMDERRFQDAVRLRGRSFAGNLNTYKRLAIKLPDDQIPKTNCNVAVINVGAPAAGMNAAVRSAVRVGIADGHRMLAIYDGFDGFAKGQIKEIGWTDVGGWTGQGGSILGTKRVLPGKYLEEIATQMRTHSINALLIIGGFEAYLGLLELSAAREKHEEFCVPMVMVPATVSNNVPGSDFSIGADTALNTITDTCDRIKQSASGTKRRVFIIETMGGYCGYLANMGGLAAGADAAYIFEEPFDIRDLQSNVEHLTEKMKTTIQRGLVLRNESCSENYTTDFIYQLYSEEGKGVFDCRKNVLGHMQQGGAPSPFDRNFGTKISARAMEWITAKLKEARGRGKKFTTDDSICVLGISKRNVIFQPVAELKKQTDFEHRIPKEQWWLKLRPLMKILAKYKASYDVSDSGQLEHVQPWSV
Chain of UniProt P67775 (P67775 whole entry, looked up): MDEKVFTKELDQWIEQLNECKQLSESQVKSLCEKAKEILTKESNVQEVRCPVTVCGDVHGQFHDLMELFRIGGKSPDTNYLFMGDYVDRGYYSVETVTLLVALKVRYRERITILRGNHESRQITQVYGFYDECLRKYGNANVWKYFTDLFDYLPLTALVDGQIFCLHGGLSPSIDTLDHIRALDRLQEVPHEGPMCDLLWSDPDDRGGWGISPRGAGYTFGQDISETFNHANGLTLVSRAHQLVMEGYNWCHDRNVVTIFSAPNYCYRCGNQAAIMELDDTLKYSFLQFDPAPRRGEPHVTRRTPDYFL
Chain of UniProt Q9UNP9 (Q9UNP9 whole entry, looked up): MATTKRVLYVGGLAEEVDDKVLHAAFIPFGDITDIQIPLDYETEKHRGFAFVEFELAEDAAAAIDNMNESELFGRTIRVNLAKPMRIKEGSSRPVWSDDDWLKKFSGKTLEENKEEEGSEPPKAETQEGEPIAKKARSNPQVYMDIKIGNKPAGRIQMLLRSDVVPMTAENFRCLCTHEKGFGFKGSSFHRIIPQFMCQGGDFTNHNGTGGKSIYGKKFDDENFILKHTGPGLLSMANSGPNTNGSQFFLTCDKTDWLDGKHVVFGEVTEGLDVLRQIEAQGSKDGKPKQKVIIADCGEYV
Chain of UniProt Q03393 (Q03393 whole entry, looked up): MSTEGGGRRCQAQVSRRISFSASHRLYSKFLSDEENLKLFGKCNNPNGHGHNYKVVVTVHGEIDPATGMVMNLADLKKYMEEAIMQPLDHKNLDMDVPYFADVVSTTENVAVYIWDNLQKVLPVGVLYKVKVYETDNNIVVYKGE
Chain of UniProt P31323 (P31323 whole entry, looked up): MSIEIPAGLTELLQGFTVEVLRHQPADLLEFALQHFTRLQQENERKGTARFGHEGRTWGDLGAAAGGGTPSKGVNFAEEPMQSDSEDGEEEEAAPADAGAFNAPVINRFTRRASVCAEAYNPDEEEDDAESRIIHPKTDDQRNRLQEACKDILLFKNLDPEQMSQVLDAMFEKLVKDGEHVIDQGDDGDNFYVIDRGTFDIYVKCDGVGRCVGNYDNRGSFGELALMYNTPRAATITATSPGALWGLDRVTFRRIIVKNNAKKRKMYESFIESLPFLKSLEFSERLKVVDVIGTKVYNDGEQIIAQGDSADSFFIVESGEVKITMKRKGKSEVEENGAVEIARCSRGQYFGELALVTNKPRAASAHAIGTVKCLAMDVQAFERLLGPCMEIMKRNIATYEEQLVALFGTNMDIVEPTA
Chain of UniProt Q9UBF8 (Q9UBF8 whole entry, looked up): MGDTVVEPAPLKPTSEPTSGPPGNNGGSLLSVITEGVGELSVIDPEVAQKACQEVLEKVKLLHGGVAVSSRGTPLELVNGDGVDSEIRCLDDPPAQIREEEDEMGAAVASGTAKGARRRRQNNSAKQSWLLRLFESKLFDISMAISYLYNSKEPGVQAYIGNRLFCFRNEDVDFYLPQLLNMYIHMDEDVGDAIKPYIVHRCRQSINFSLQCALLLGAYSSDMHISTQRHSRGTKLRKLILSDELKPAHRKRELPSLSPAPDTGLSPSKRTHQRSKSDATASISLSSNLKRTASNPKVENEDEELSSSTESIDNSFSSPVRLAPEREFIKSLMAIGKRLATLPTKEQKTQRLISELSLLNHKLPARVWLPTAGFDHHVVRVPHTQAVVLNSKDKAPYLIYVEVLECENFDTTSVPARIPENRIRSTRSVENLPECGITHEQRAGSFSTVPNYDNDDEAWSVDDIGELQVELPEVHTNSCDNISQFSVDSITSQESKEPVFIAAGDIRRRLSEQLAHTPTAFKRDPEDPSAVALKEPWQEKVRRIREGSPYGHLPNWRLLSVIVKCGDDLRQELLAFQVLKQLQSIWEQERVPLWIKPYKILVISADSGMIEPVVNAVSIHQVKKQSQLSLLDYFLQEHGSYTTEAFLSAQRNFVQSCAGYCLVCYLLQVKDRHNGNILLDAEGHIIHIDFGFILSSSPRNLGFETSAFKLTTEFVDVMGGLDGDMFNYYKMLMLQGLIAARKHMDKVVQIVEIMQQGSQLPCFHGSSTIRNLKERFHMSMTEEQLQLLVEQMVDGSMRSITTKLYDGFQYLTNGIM
Chain of UniProt Q9HAU0 (Q9HAU0 whole entry, looked up): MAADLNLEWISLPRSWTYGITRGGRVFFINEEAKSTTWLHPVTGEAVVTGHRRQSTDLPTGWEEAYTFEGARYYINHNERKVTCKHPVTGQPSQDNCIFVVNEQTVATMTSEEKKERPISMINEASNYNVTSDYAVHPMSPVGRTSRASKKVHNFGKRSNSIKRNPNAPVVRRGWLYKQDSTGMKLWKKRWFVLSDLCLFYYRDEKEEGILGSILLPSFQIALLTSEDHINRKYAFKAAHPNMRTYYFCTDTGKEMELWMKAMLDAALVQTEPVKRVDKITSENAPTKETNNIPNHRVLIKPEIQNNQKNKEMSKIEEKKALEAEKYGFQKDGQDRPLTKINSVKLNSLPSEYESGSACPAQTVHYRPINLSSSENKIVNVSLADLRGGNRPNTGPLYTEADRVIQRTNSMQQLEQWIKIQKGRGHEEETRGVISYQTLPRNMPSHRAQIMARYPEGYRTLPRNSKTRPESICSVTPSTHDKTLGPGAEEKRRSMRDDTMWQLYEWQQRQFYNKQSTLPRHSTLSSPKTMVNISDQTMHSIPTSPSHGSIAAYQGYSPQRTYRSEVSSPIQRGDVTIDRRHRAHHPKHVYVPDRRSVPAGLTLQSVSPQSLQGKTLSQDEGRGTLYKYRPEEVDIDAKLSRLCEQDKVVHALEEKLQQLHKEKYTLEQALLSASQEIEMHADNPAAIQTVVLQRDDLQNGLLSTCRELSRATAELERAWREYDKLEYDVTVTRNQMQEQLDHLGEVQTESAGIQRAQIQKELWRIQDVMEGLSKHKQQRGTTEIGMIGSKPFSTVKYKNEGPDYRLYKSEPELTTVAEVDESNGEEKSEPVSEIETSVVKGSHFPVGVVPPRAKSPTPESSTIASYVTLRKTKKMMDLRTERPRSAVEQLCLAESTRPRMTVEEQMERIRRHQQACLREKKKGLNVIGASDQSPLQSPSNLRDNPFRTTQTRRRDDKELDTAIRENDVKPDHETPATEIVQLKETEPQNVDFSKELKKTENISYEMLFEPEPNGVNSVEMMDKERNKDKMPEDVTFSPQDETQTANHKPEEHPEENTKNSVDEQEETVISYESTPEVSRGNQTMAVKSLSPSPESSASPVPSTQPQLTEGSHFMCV
Chain of UniProt Q15366 (Q15366 whole entry, looked up): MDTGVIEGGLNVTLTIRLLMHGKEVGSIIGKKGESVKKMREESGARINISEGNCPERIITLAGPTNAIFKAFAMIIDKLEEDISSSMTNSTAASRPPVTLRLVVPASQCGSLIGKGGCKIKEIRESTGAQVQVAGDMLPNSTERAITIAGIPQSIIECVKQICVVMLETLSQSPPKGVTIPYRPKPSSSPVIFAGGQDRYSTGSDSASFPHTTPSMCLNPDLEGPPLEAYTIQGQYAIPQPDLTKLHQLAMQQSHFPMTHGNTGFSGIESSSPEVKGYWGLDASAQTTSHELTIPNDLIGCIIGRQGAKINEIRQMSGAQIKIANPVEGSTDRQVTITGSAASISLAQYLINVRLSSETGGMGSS

Target | log2 fold change (erlotinib) | log2 fold change [1] | log2 fold change [2] | log2 fold change [3] | log2 fold change [4] | log2 fold change [5] | log2 fold change [6] | log2 fold change [7] | log2 fold change [8] | log2 fold change (IRAK-1-4 Inhibitor I)
PPIE (UniProt Q9UNP9) | 0.005 | -0.022 | 0.064 | 0.031 | -0.008 | 0.001 | -0.002 | -0.025 | 0.025 | -0.019
PLEKHA5 isoform 6 (UniProt Q9HAU0) | -0.007 | -0.021 | 0.016 | -0.058 | 0.087 | -0.021 | -0.007 | -0.002 | -0.04 | 0.019
PRKCSH (UniProt P14314) | -0.027 | 0.013 | 0.01 | -0.012 | -0.012 | 0.023 | 0.07 | 0.027 | -0.027 | 0.005
PHOSPHO2 (UniProt Q8TCD6) | -0.018 | -0.225 | 0.046 | -0.032 | -0.027 | -0.002 | 0.072 | 0.224 | -0.16 | -0.014
POLR3E (UniProt Q9NVU0) | 0.003 | 0.003 | -0.007 | 0.017 | 0.005 | 0.006 | -0.001 | -0.03 | -0.007 | -0.016
PRKCD (UniProt Q05655) | -0.041 | 0.016 | -0.035 | -0.047 | -0.01 | 0.006 | -0.023 | -0.069 | 0.019 | 0.013
PRIMPOL (UniProt Q96LW4) | -0.063 | 0.007 | -0.02 | -0.025 | 0.076 | -0.013 | 0.019 | 0.009 | -0.046 | 0.059
PXMP4 (UniProt Q9Y6I8) | 0.024 | 0.068 | 0.084 | -0.053 | 0.013 | 0.053 | -0.038 | 0.043 | 0.022 | 0.016
PIP4K2B (UniProt P78356) | 0.038 | -0.193 | -0.021 | 0.012 | 0.096 | 0.067 | 0.013 | 0.032 | -0.02 | -0.019
PRIM1 (UniProt P49642) | -0.004 | 0.061 | -0.011 | -0.01 | -0.03 | 0.02 | 0 | -0.006 | 0.002 | 0.003
PUF60 isoform 2 (UniProt Q9UHX1) | 0.102 | -0.094 | 0.083 | -0.019 | -0.064 | -0.088 | -0.005 | -0.045 | 0.033 | -0.011
PTPN2 (UniProt P17706) | 0.028 | 0.119 | -0.005 | 0.006 | 0.019 | -0.045 | -0.033 | 0 | 0.046 | -0.017
PRKAR2B (UniProt P31323) | 0 | 0.066 | -0.022 | -0.025 | 0.018 | -0.03 | -0.116 | -0.16 | -0.131 | -0.016
PMPCA (UniProt Q10713) | -0.034 | -0.012 | 0.073 | 0.008 | -0.006 | 0.043 | -0.014 | -0.026 | -0.012 | 0.007
PTS (UniProt Q03393) | -0.018 | -0.112 | -0.018 | 0.034 | 0.001 | 0.074 | -0.023 | -0.069 | 0.002 | 0.028
PPIL3 (UniProt Q9H2H8) | 0.022 | 0.071 | 0 | -0.016 | -0.039 | -0.012 | -0.028 | -0.004 | 0.071 | 0.03
PRKCSH isoform 2 (UniProt P14314) | 0.038 | -0.107 | 0.084 | 0.024 | 0.001 | -0.054 | -0.011 | -0.009 | 0.015 | 0.001
PPOX (UniProt P50336) | -0.044 | 0.532 (active) | 0 | -0.015 | -0.04 | 0.025 | 0.014 | 0 | -0.041 | -0.016
PPP2R3C (UniProt Q969Q6) | -0.061 | -0.009 | -0.126 | -0.025 | -0.019 | 0.033 | -0.032 | -0.023 | -0.035 | -0.018
PCBP2 isoform 3 (UniProt Q15366) | -0.017 | 0.005 | -0.027 | 0.018 | 0.034 | 0.012 | 0.042 | 0.038 | -0.022 | -0.026
PI4KB (UniProt Q9UBF8) | 0.017 | -0.108 | -0.011 | 0.038 | 0.173 | 0.011 | 0.193 | 0.01 | -0.065 | -0.003
POMP (UniProt Q9Y244) | 0.058 | -0.022 | -0.001 | 0.05 | -0.003 | -0.024 | -0.08 | -0.099 | 0.048 | -0.023
PPFIA2 (UniProt O75334) | 0.019 | -0.005 | 0.02 | -0.004 | 0.065 | 0.012 | -0.006 | 0.02 | -0.074 | -0.022
PPP2CA (UniProt P67775) | -0.088 | 0.134 | -0.057 | -0.045 | -0.007 | 0.064 | 0.016 | 0.106 | -0.027 | -0.041
PTPN7 isoform 3 (UniProt P35236) | 0.032 | -0.002 | -0.028 | -0.06 | -0.026 | -0.008 | -0.03 | 0.009 | 0.045 | 0.021
PMS1 (UniProt P54277) | -0.024 | 0.012 | 0.041 | -0.002 | 0.106 | 0.03 | -0.094 | -0.002 | 0.016 | -0.027
POLB (UniProt P06746) | 0.012 | 0.009 | 0.075 | 0.069 | -0.022 | 0.019 | -0.061 | -0.019 | 0.026 | -0.062
POC5 (UniProt Q8NA72) | -0.022 | -0.083 | -0.01 | 0.069 | -0.025 | 0.039 | -0.144 | 0.045 | 0.043 | 0.069
PFKP (UniProt Q01813) | -0.01 | -0.006 | 0.019 | -0.001 | -0.01 | 0 | 0.032 | 0.033 | 0.031 | -0.003
PIM1 isoform 2 (UniProt P11309) | 0.118 | -0.106 | -0.164 | 0.028 | 0.238 | 0.123 | -0.034 | -0.077 | 0.02 | -0.076
